# Results taken from the supplement of paper PMC8183993.
# Several values for one entry are separate records, joined by “and”; a condition that tells them apart may be missing. Equal values may be shown once. Where a name gives a salt, the structure may show the parent alone. ± gives the standard deviation of the averaged measurements. Over roughly 3,200 compounds, “nuclei count (viability) relative to DMSO” has its median near 99; the lowest 2% begin near 16. For the sample, the lowest values were picked, then their nearest neighbours and some compounds at random.
# System: U2OS
# Experiment: nuclei count (viability) relative to DMSO (% of DMSO); higher = more viable cells
# Conditions: 10 µM; 24 h
# Protocol: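 Primary image-based screen in U2OS cells: compounds at 10 uM for 24 h, then a 1 h o-propargyl-puromycin (OPP) pulse, click labelling, and high-throughput microscopy. Mean cytoplasmic OPP intensity and nuclei count were normalised to DMSO wells within each plate (DMSO = 100) and averaged over triplicate plates.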
row,SMILES,nuclei count
1,CCCNC(=O)N1N=C(c2ccc(N)cc2)c2cc3c(cc2C1C)OCO3 (configuration not stated),93
2,C[C@H]1O[C@@H](O[C@H]2[C@@H](O)C[C@H](O[C@H]3[C@@H](O)C[C@H](O[C@H]4CC[C@@]5(C)[C@H](CC[C@@H]6[C@@H]5C[C@@H](O)[C@]5(C)[C@@H](C7=CC(=O)OC7)CC[C@]65O)C4)O[C@@H]3C)O[C@@H]2C)C[C@H](O)[C@@H]1O [Digoxin],14.3
3,CCN1CCN(c2cc(-c3ccc(F)cc3)c3c(n2)CCCCCC3)CC1 [Blonanserin (Lonasen)],98.7
4,C[S+]([O-])c1ccc(-c2nc(-c3ccc(F)cc3)c(-c3ccncc3)[nH]2)cc1 (configuration not stated),96.8 and 103
5,CCCCC(CC)CNC(=N)NC(=N)NCCCCCCNC(=N)NC(=N)NCC(CC)CCCC (configuration not stated) [Alexidine dihydrochloride],6.87
6,N=C(NCCCCCCNC(=N)NC(=N)Nc1ccc(Cl)cc1)NC(=N)Nc1ccc(Cl)cc1 [Chlorhexidine],75.6
7,Nc1nc(OCc2cc(Br)cs2)c2[nH]cnc2n1 [Lomeguatrib],102
8,COc1cccc2c1C(=O)c1c(O)c3c(c(O)c1C2=O)C[C@@](O)(C(=O)CO)C[C@@H]3O[C@H]1C[C@H](N)[C@H](O)[C@H](C)O1 [Doxorubicin hydrochloride],13 ± 0.18
9,COc1cccc2c1C(=O)c1c(O)c3c(c(O)c1C2=O)C[C@@](O)(C(=O)CO)C[C@@H]3O[C@H]1C[C@H](N)[C@H](O)[C@H](C)O1 [Doxorubicin (Adriamycin)],12.7
10,COc1cccc2c1C(=O)c1c(O)c3c(c(O)c1C2=O)C[C@@](O)(C(C)=O)C[C@@H]3O[C@H]1C[C@H](N)[C@H](O)[C@H](C)O1 [Daunorubicin HCl (Daunomycin HCl)],10.2
11,COc1cccc2c1C(=O)c1c(O)c3c(c(O)c1C2=O)C[C@@](O)(C(=O)CO)C[C@@H]3O[C@H]1C[C@H](N)[C@H](O[C@@H]2CCCCO2)[C@H](C)O1 [Pirarubicin],33
12,CC(=O)[C@]1(O)Cc2c(O)c3c(c(O)c2[C@@H](O[C@H]2C[C@H](N)[C@H](O)[C@H](C)O2)C1)C(=O)c1ccccc1C3=O [Idarubicin HCl],11.6
13,COc1cccc2c1C(=O)c1c(O)c3c(c(O)c1C2=O)C[C@@](O)(C(C)=O)C[C@@H]3O[C@H]1C[C@H](N)[C@H](O)[C@H](C)O1 [Daunorubicin hydrochloride],12.3
14,COc1cccc2c1C(=O)c1c(O)c3c(c(O)c1C2=O)C[C@@](O)(C(=O)CO)C[C@@H]3O[C@H]1C[C@H](N)[C@@H](O)[C@H](C)O1 [Epirubicin HCl],13.2
15,CCCc1c(OCCCOc2ccc(OCC(=O)O)cc2)ccc(C(C)=O)c1O,108
16,COc1c(OCCCN2CCOCC2)ccc2c1N=C(NC(=O)c1cnc(N)nc1)N1CCN=C21,93.2
17,CCOC(=O)[C@H](CCc1ccccc1)N[C@H]1CS[C@H](c2cccs2)CN(CC(=O)O)C1=O [Temocapril HCl],108
18,O=C(/C=C/c1c(C(=O)O)[nH]c2cc(Cl)cc(Cl)c12)Nc1ccccc1 [Gavestinel],93.2
19,Cn1cnc(N)c2ncnc1-2 [3-Methyladenine],104
20,Cn1cnc(N)c2ncnc1-2 [3-Methyladenine (3-MA)],107
21,OCC1OC(n2cnc3c(NC4CCCC4)nc(Cl)nc32)C(O)C1O (configuration not stated) [2-Chloro-N6-cyclopentyladenosine],93.5

row,SMILES,nuclei count
1,"CC/C=C\C/C=C\C/C=C\C/C=C\C/C=C\C/C=C\CCC(=O)O [Docosa-4Z,7Z,10Z,13Z,16Z,19Z-hexaenoic acid]",96.9
2,CCCOC(=O)c1cc(O)c(O)c(O)c1 [N-Propyl gallate],82.9
3,Cc1cc(/C(=C/Nc2ccc(Cl)cc2)C(=O)Nc2ccc(Cl)cc2)on1,102
4,Cc1sc(N)c(C(=O)c2cccc(C(F)(F)F)c2)c1C,107
5,N[C@H](C(=O)O)[C@H](OCc1ccccc1)C(=O)O (racemic),89.6
6,CC(C)NCCN(C(C)C)S(=O)(=O)c1ccc(Cl)cc1Cl,79.5
7,CCCCCS(=O)(=O)CCCCCCCCCCn1c(-c2ccc(O)cc2)c(C)c2cc(O)ccc21,105
8,CN(CCOc1ccc(C[C@H](Nc2ccccc2C(=O)c2ccccc2)C(=O)O)cc1)c1ccccn1,104
9,CC1(C)S[C@@H]2[C@H](NC(=O)Cc3ccccc3)C(=O)N2[C@H]1C(=O)O [Benzathine benzylpenicillin],81.7
10,Cc1cc(C(=O)NNCc2ccccc2)no1 [Isocarboxazid],109
11,CC1(C)OC2=C(C(=O)c3ccccc3C2=O)[C@H](NCc2ccccc2)[C@@H]1O,14.7
12,CC1(C)S[C@@H]2[C@H](NC(=O)Cc3ccccc3)C(=O)N2[C@H]1C(=O)O [Benzylpenicillin sodium],98.6
13,C[C@H]1COC2(CCN(c3nc(=O)c4cc(C(F)(F)F)cc([N+](=O)[O-])c4s3)CC2)O1 (racemic) [BTZ043 racemate],101
14,Cc1nnc(-c2ccc3occ(-c4ccc([S+](C)[O-])cc4)c3c2)o1 (configuration not stated),112
15,COc1c(C)cnc(Cn2cnc3c(Cl)nc(N)nc32)c1C,49.7
16,Cc1cn(CCN2CCN(c3ccccc3-c3cc(C#N)cc(C(=O)NCCCN4CCCC4)c3)CC2)c2ccccc12,22.8
17,O=C(Nc1cc(C(F)(F)F)cc(C(F)(F)F)c1)c1cc(Cl)ccc1O,78.7
18,CC(C)C[C@H](NC(=O)N1CCCCCC1)C(=O)N[C@H](Cc1cn(C)c2ccccc12)C(=O)N[C@H](Cc1ccccn1)C(=O)O,100
19,C[N+](C)([O-])CCNc1ccc(NCC[N+](C)(C)[O-])c2c1C(=O)c1c(O)ccc(O)c1C2=O [Banoxantrone dihydrochloride],51.2
20,O=C1c2c(O)ccc(O)c2C(=O)c2c(NCCNCCO)ccc(NCCNCCO)c21 [Mitoxantrone dihydrochloride],15.5
21,O=C1c2ccccc2C(=O)c2c(NCCc3ccc(O)cc3)ccc(NCCc3ccc(O)cc3)c21,97.1

row,SMILES,nuclei count
1,Nc1[nH]nc2nc3ccccc3nc12,98.5
2,CCC(=O)N1CCN(c2ccc(-n3c(=O)ccc4cnc5ccc(-c6cnc7ccccc7c6)cc5c43)cc2C(F)(F)F)CC1 [Torin 1],80.4
3,Nc1ccc(-c2ccc3ncc4ccc(=O)n(-c5cccc(C(F)(F)F)c5)c4c3c2)cn1 [Torin 2],27.7 ± 1.8
4,COc1ccc(-c2ccc3ncc4c(c3c2)n(-c2ccc(N3CCNCC3)c(C(F)(F)F)c2)c(=O)n4C)cn1,16.4 ± 5.4
5,O=C1[C@@H]2[C@H]3CC[C@H](C3)[C@@H]2C(=O)N1C[C@@H]1CCCC[C@H]1CN1CCN(c2nsc3ccccc23)CC1 [Lurasidone HCl],102
6,CCN1CCN(c2ccc(Nc3cc(N(C)C(=O)Nc4c(Cl)c(OC)cc(OC)c4Cl)ncn3)cc2)CC1,96.4
7,CC(C)[C@H](NS(=O)(=O)c1ccc(-c2ccc(Br)cc2)cc1)C(=O)O,97.3
8,CC1(C)C[C@@H]1C(=O)N/C(=C\CCCCSC[C@H](N)C(=O)O)C(=O)O [Cilastatin],91.5
9,CC1(C)C[C@@H]1C(=O)N/C(=C\CCCCSC[C@H](N)C(=O)O)C(=O)O [Cilastatin sodium],96.7
10,COC1=CC(c2cc3ccccc3[nH]2)=N/C1=C\c1[nH]c(C)cc1C [Obatoclax mesylate (GX15-070)],45.5
11,CC[C@]1(O)C[C@@H]2CN(CCc3c([nH]c4ccccc34)[C@@](C(=O)OC)(c3cc4c(cc3OC)N(C)[C@H]3[C@@](O)(C(=O)OC)[C@H](OC(C)=O)[C@]5(CC)C=CCN6CC[C@]43[C@@H]65)C2)C1 [Vinblastine sulfate],16.8
12,CC[C@]1(O)C[C@@H]2CN(CCc3c([nH]c4ccccc34)[C@@](C(=O)OC)(c3cc4c(cc3OC)N(C)[C@H]3[C@@](O)(C(=O)OC)[C@H](OC(C)=O)[C@]5(CC)C=CCN6CC[C@]43[C@@H]65)C2)C1 [Vinblastine],100
13,CCC1=C[C@@H]2CN(C1)Cc1c([nH]c3ccccc13)[C@@](C(=O)OC)(c1cc3c(cc1OC)N(C)[C@H]1[C@@](O)(C(=O)OC)[C@H](OC(C)=O)[C@]4(CC)C=CCN5CC[C@]31[C@@H]54)C2 [Vinorelbine (Navelbine)],16.1
14,CC[C@]12C=CCN3CC[C@@]4(c5cc([C@@]6(C(=O)OC)C[C@@H]7C[C@@H](C(C)(F)F)CN(Cc8c6[nH]c6ccccc86)C7)c(OC)cc5N(C)[C@H]4[C@@](O)(C(=O)OC)[C@@H]1OC(C)=O)[C@@H]32 [Vinflunine Tartrate],14.1
15,CC[C@]1(O)C[C@H]2CN(CCc3c([nH]c4ccccc34)[C@@](C(=O)OC)(c3cc4c(cc3OC)N(C=O)[C@H]3[C@@](O)(C(=O)OC)[C@H](OC(C)=O)[C@]5(CC)C=CCN6CC[C@]43[C@@H]65)C2)C1 [Vincristine],18.1
16,CC[C@]1(O)C[C@H]2CN(CCc3c([nH]c4ccccc34)[C@@](C(=O)OC)(c3cc4c(cc3OC)N(C=O)[C@H]3[C@@](O)(C(=O)OC)[C@H](OC(C)=O)[C@]5(CC)C=CCN6CC[C@]43[C@@H]65)C2)C1 [Vincristine sulfate],17.8
17,O=C(c1cc(O)c(O)c(O)c1)c1ccc(O)c(O)c1O [Exifone],94.1
18,COc1ccccc1N1CCN(CCN(C(=O)C2CCCCC2)c2ccccn2)CC1,101
19,Cn1nc(C(C)(C)C)cc1C(=O)N[C@@H](Cc1cccc(Cl)c1)C(=O)NCC#N [Cathepsin Inhibitor 1],107
20,CC(C)c1cc(C(C)C)c(CC(=O)NS(=O)(=O)Oc2c(C(C)C)cccc2C(C)C)c(C(C)C)c1 [Avasimibe (CI-1011)],99.4
